Source: PubChem BioAssay
Active and inactive are the calls of the source.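 The calls were made as follows: active = mean inhibition above 46.5%, the solvent-only control mean plus 3 SD; inactive = the rest.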

What follows are compounds tested against Nuclear receptor coactivator 2 (Homo sapiens) (UniProt Q15596) (assay: inhibition of GAL4-SRC2 driven luciferase expression – cell-based, luminescence, HEK293, triplicate, confirmation (AID 652008;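 also: 0% = DMSO-treated cells and 100% = Gossypol at 36 µM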)). Settings: HEK293 GAL4-SRC2 luciferase reporter, at 8.9 µM, stronger effect = higher value.
Nuclear receptor coactivator 2 (Homo sapiens), sequence (Q15596 whole entry, looked up, the tested form may be a part): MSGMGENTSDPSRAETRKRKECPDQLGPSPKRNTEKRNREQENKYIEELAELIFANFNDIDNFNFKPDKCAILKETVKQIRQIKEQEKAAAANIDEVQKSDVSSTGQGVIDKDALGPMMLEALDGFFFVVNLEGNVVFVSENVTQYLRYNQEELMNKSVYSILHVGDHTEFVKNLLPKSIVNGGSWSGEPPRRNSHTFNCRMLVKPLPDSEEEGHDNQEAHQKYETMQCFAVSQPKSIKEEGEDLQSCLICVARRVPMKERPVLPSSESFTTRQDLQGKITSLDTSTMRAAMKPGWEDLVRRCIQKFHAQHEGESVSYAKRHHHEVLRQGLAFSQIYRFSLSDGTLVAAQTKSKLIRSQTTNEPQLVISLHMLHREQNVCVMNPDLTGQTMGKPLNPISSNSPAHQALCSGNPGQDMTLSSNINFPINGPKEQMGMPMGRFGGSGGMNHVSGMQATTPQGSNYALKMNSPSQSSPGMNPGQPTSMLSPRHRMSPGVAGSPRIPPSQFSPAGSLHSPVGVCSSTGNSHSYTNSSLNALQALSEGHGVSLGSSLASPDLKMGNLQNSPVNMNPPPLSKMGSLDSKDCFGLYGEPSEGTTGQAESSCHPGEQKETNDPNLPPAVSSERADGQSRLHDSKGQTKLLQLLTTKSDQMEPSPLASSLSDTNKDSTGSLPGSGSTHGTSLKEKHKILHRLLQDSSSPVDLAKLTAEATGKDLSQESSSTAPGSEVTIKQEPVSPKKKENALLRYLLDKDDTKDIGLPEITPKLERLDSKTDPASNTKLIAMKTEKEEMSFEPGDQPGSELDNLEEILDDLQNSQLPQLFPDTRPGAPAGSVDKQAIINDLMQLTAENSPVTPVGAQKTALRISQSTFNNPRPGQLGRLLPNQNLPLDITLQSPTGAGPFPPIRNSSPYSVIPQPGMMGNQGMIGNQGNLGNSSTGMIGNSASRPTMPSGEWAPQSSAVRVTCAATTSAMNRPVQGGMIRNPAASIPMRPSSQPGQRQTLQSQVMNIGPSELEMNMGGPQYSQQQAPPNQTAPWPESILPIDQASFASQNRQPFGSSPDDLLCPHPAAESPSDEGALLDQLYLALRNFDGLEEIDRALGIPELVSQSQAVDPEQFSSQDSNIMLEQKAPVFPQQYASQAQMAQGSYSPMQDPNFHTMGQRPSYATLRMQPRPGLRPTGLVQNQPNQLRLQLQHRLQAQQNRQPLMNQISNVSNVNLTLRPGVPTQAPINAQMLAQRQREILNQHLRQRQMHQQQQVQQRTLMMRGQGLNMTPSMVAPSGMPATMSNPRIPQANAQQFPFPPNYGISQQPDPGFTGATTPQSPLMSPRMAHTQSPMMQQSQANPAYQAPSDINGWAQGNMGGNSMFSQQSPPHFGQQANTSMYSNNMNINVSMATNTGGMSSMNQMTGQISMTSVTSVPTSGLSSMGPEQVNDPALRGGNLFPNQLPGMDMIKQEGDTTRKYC

| Structure (SMILES) | inhibition |
| --- | --- |
| O=C1C=CC(=C(c2ccc(O)cc2)c2ccc(O)cc2)C=C1 | 27.1% (inactive) |
| CC1=C(C(=O)OCc2ccc3c(c2)OCO3)C(c2cccc([N+](=O)[O-])c2)NC(=O)N1 (stereo not given) | 51.9% (active) |
| COc1ccc(-c2cncnc2-c2ccc(OC)cc2O)cc1 | 42.5% (inactive) |
| C=CCN(CC=C)c1ncnc2[nH]ncc12 | 34.4% (inactive) |
| CCOc1ccc(/C=C2\SC(=S)N(CCCC(=O)NCCCN3CCOCC3)C2=O)cc1 | 90% (active) |
| O=C(N/N=C/c1cc(Br)ccc1O)C(c1ccncc1)N1CCOCC1 (stereo not given) | 10.1% (inactive) |
| CCOC(=O)c1cccc(NS(=O)(=O)c2ccc(NC(C)=O)cc2)c1 | 40.8% (inactive) |
| O=C(NC1CCCCC1)C(c1cccnc1)N(C(=O)CCl)c1cccc(Cl)c1 (stereo not given) | 56.3% (active) |
| Cc1[nH]ccc2c1[nH]c1cc(=O)ccc12 | 26% (inactive) |
| Oc1ccc(Nc2ncnc3scc(-c4ccccc4)c23)cc1 | 57.6% (active) |
| CC(C)c1ccc(/C=C2\SC(=S)N(CCC(=O)N3CCCCC3CCO)C2=O)cc1 (stereo not given) | 76.4% (active) |
| COc1ccc(C(=O)C(CN2CCOCC2)c2ccccc2)cc1 (stereo not given) | 35% (inactive) |
| Cc1ccc(C)c(N2CCN(C(=O)CCS(=O)(=O)c3ccc4c(c3)NC(=O)CO4)CC2)c1 | 15.3% (inactive) |
| CS(=O)(=O)Nc1ccc(-c2cnc3cccnn23)cc1 | 45.8% (inactive) |
| Brc1ccc2ncnc(NCc3cccnc3)c2c1 | 39.8% (inactive) |
| NC(=O)c1sc2nc3c(c(-c4cccs4)c2c1N)CCCCC3 | 60.3% (active) |
| COc1ccc(-c2cn[nH]c2-c2ccc(OC)cc2O)cc1 | 25.8% (inactive) |
| CCOc1cc(CNc2ccc3c(c2)OCCO3)cc(Br)c1OCC | -1.58% (inactive) |
| C=C1C(=O)OC2CC1C(O)CC(C)=CCCC(C)=CC(O)CC2C (stereo not given) | 50.8% (active) |
| CCCC(=O)N1CCN(c2ccc(NC(=O)c3cc4ccccc4o3)cc2Cl)CC1 | 27.2% (inactive) |

| Structure (SMILES) | inhibition |
| --- | --- |
| Cn1nc(C(F)(F)F)c(C#N)c1N1CCN(c2ccc(F)cc2)CC1 | 48.8% (active) |
| c1csc(C2=Nn3c(nnc3-c3ccncc3)SC2)c1 | 62.6% (active) |
| Cc1ccc(S(=O)(=O)c2ccc([N+](=O)[O-])cn2)cc1 | 23.4% (inactive) |
| Cc1ccc(/C=C2\SC(=S)N(CCCC(=O)NC3CCCC3)C2=O)cc1 | 89.4% (active) |
| CN(C)C=Nc1ncc2c3ccccc3n(CCN(C)C)c2c1C#N | 9.25% (inactive) |
| Cc1nc2c(-c3ccc(Cl)cc3)cnn2c(N)c1-c1ccc(F)cc1 | 53.7% (active) |
| CCn1c2ccccc2c2cnc(N=CN(C)C)c(C#N)c21 | -0.33% (inactive) |
| Cc1c(/C(O)=C2/C(=O)C(=O)N(CCN3CCOCC3)C2c2ccco2)cnn1-c1ccccc1 (stereo not given) | 39% (inactive) |
| COc1ccc(Nc2ccnc3ccccc23)cc1 | 30% (inactive) |
| Cc1nn(C(C)(C)C)c(C)c1/C=N/OC(=O)Nc1ccc(Cl)c(Cl)c1 | 82% (active) |
| COc1cc2ccccc2ccc1=NO | 59.6% (active) |
| Clc1ccccc1C1=Nn2c(nnc2-c2ccncc2)SC1 | 46% (inactive) |
| C=CCn1c(C)cc(C2=NNC(=NC(C)(C)C)SC2)c1C | 63% (active) |
| Cc1ccc2occ(/C=N/NC(=O)[C@@H](N)Cc3ccccc3)c(=O)c2c1 | 44.1% (inactive) |
| CCOC(=O)c1cccc2c1-c1ccccc1/C2=N/O | 24.9% (inactive) |
| CCc1ccc(/C=C2\SC(=S)N(CCCC(=O)NCCCN3CCOCC3)C2=O)cc1 | 93.6% (active) |
| CCn1c(Oc2ccccc2C)nc2c1c(=O)n(C)c(=O)n2C | 40.9% (inactive) |
| C(=N\Nc1ccc2ccccc2n1)/c1ccc2c(c1)OCCO2 | 83.2% (active) |
| O=C(O)C1CC=CCC1C(=O)Nc1ccc2c(c1)OCCO2 (stereo not given) | 6.92% (inactive) |
| CC1=C(C(=O)OCc2ccc3c(c2)OCO3)C(c2ccc(Cl)cc2)NC(=O)N1 (stereo not given) | 46.3% (inactive) |
